According to PubChem BioAssay AID485313 (National Center for Advancing Translational Sciences (NCATS), 2010):
Hit rate of the full screen: of about 320,000 compounds, about 7,600 (2.4%) were called active. Not shown: some 3% with an inconclusive outcome. The call rests on the fitted dose curve; in most records, active means well fitted activation curve with a large enough effect; inconclusive means small, poorly fitted or top-dose-only effect; inactive means no such curve, though single readings can be large or run the other way. The sample as a whole holds a higher share of actives than the screen did.

experiment: qHTS Assay for NPC1 Promoter Activators; conditions: Huh7 NPC1 promoter luciferase reporter, 24 h; series mostly up to 9.22 µM; activation: at the top concentration; further: nearly all actives have a fitted effect of over 60% in size;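 on activation: reporter is driven by a mutant NPC1 promoter; % of control where 0% means no effect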
Summary of the method: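 Luminescence from an NPC1 promoter-driven luciferase reporter in stably transfected Huh7 cells was measured after 24 h compound treatment at 37 °C, followed by 10 min ambient incubation with luciferase detection reagent.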
Potency means the concentration at half of the fitted maximal effect.

| SMILES | activation | Potency |
| --- | --- | --- |
| CSCCC(NC(=O)COc1ccccc1)C(=O)N(C)CC(=O)Nc1ccc(C)cc1 (stereo not given) | -2.11% (inactive) | – |
| O=C(Nc1ccc2oc(-c3ccc4ccccc4c3)nc2c1)c1cccs1 | – | 0.891 µM (active) |
| COc1ccc(CNc2nccs2)cc1 | 21.7% (inactive) | – |
| CCOc1cccc(/C(O)=C2/C(=O)C(=O)N(CCOC)C2c2ccncc2)c1 (stereo not given) | -3.35% (inactive) | – |
| O=c1[nH]c2cccnc2n1-c1ccc([N+](=O)[O-])cc1 | 2.63% (inactive) | – |
| CC(=O)c1ccc(NC(=O)c2ccc3c(Cl)c4c(nc3c2)CCCC4)cc1 | -3.17% (inactive) | – |
| O=C(COC(=O)c1cc(=O)[nH]c2ccccc12)NCc1cccc(Cl)c1 | -1.99% (inactive) | – |
| CN(Cc1cnccn1)C(=O)c1cc(COc2cccc(C(F)(F)F)c2)on1 | 20.7% (inactive) | – |
| O=C(NNC(=O)c1cc(S(=O)(=O)N2CCCCC2)ccc1Cl)c1ccccc1O | 5.13% (inactive) | – |
| CC(C)CCN1CCC(C)(NC(=O)c2ccccc2)C1=O (stereo not given) | 4.78% (inactive) | – |
| O=C(C1CCC1)N1CCN(S(=O)(=O)c2ccc([N+](=O)[O-])cc2)CC1 | -0.512% (inactive) | – |
| O=C(CCc1nc2sc3c(c2c(=O)[nH]1)CCCC3)NCC(=O)Nc1ccccc1Br | 0.897% (inactive) | – |
| CC(=O)c1ccc(S(=O)(=O)NCCC(=O)N2CCN(c3ccccn3)CC2)cc1 | -0.622% (inactive) | – |
| O=C(Nc1ccon1)c1sc2ccccc2c1Cl | – | 3.98 µM (active) |
| Cc1ccc(C(=O)NNC2=Nc3cc([N+](=O)[O-])ccc3OC2)cc1 | 0.883% (inactive) | – |
| COc1ccc(-c2noc(COc3ccc(Cl)c(C)c3)n2)cc1 | -0.141% (inactive) | – |
| Cc1cc(C)n2nc(C(=O)OCC(=O)N(C)CC(=O)Nc3ccc(F)cc3)nc2n1 | -10.3% (inactive) | – |
| CCOc1ccc(S(=O)(=O)NCCC(=O)NCC2CCCO2)cc1 (stereo not given) | -2.23% (inactive) | – |
| O=C(Oc1cccc(NC2=NS(=O)(=O)c3ccccc32)c1)c1ccncc1 | 2.13% (inactive) | – |
| Cc1ccc(OCC(=O)Nc2ccc(-c3nc4ncccc4o3)cc2)cc1 | 23.3% (inactive) | – |
| CN(CC(=O)NC1CCN(Cc2ccccc2)CC1)S(=O)(=O)c1ccc(Cl)s1 | -7.49% (inactive) | – |
| COc1ccc(-c2sc3ccc(OC)cc3c2C#Cc2ccccn2)cc1 | 22% (inactive) | – |
| Cc1ccc(NC(=O)Cn2c(C)csc2=O)cc1 | 13.8% (inactive) | – |
| Cn1c(SCC(=O)Nc2nccs2)nnc1-c1cccnc1 | -0.463% (inactive) | – |

| SMILES | activation | Potency |
| --- | --- | --- |
| S=C1NC(c2ccccc2)=NCN1c1ccc(Br)cc1 | 11.1% (inactive) | – |
| Cc1cc(C)nc(N/N=C/c2c(C)oc3ccccc23)n1 | -5.87% (inactive) | – |
| O=C(COc1ccc2oc3c(c2c1)CCCC3)Nc1ccccn1 | – | 0.631 µM (active) |
| COC(=O)c1ccc(-c2c(-c3ccccc3)ncc3cc(OC)c(OC)cc23)cc1 | 3.56% (inactive) | – |
| O=C(Cn1c(-c2ccc(Cl)cc2)noc1=O)N1CCN(c2ccccc2F)CC1 | -2.91% (inactive) | – |
| COC(=O)c1c(NC(C)=O)sc(C(=O)Nc2ccccc2OC)c1C | -0.966% (inactive) | – |
| COc1ccc(NC(=O)CS(=O)(=O)c2ccccc2)cc1 | 22.2% (inactive) | – |
| Cc1ccsc1C(=O)N/N=C/c1ccc([N+](=O)[O-])cc1 | – | 3.98 µM (active) |
| CCN(CC(=O)Nc1c(F)cccc1F)C(=O)c1ccc(-c2ccc(C(C)=O)cc2)o1 | -3.93% (inactive) | – |
| C/C(=N\NC(=O)OC(C)(C)C)c1ccc[nH]1 | – | 2.82 µM (active) |
| Cc1cc(C)cc(-c2nnc(SCC(=O)NC3CC3)o2)c1 | -3.48% (inactive) | – |
| CCCc1ccc(OCCNC(=O)c2ccccc2Br)cc1 | 11% (inactive) | – |
| Cc1c(N=Nc2ccc(N(C)C)cc2)c(=O)n(-c2ccccc2)n1C | – | 3.55 µM (active) |
| O=C(COC(=O)c1ccccc1Cl)NC1CCCCCCC1 | -2.13% (inactive) | – |
| O=c1ccc2c(-c3ccccc3S(=O)(=O)O)c3ccc(O)c(O)c3oc-2c1O | -7.8% (inactive) | – |
| O=C(COC(=O)CNC(=O)c1ccccc1F)NCC(F)(F)F | -10.8% (inactive) | – |
| CCN1CCN(C(=O)N[C@@H](C(=O)N[C@@H]2C(=O)N3C(C(=O)O)=C(CSc4nnnn4C)CS[C@H]23)c2ccc(O)cc2)C(=O)C1=O | -2.2% (inactive) | – |
| CCC(=O)Nc1ccc(C(=O)Nc2cccc(OC)c2)cc1 | 27.4% (inactive) | – |
| COc1ccc(CNC(=O)c2ccc(Br)s2)cc1OC | 1.64% (inactive) | – |
| COc1ccc(Cl)cc1C(=O)OCC(=O)NCc1cccs1 | 0.231% (inactive) | – |
| CC(C)CC(COCc1ccc(Cl)cc1)N1CCN(C(=O)c2ccc(C(F)(F)F)cc2)CCC1=O (stereo not given) | -5.4% (inactive) | – |
| Cc1ccc(CNC(=O)c2cccc3c2C(=O)c2ccc(N4CCC(C)CC4)cc2S3(=O)=O)cc1 | 13.2% (inactive) | – |
| COc1cc(C(=O)OCC(=O)NC23CC4CC(CC(C4)C2)C3)cc(OC)c1OC | 0.787% (inactive) | – |
| Cc1ccc(NC(=O)CCC(=O)N2CCC(c3ccccc3)=N2)cc1S(=O)(=O)N1CCCCC1 | -1.45% (inactive) | – |

| SMILES | activation | Potency |
| --- | --- | --- |
| CC(=NCc1ccco1)c1c(C(F)(F)F)[nH]n(-c2nc3ccccc3s2)c1=O | – | 2.24 µM (active) |
| CS(=O)(=O)N1CCc2nc(-c3ccccc3)sc2C1 | – | 2.51 µM (active) |
| Cc1ccc(C(CC(=O)O)NC(=O)c2ccc(S(=O)(=O)N3CCCC3)cc2)cc1 (stereo not given) | -3.14% (inactive) | – |
| CC(C)n1ncc2c(C(=O)NCc3ccccc3CN(C)C)cc(C3CC3)nc21 | -4.26% (inactive) | – |
| O=C(Nc1ccc2c(c1)OCCO2)C1CCCN(c2ncccn2)C1 (stereo not given) | – | 0.398 µM (active) |
| Cc1ccc(Oc2cnn(-c3ccccc3)c(=O)c2Br)cc1 | -1.01% (inactive) | – |
| Cc1ccc(S(=O)(=O)N2CCCCC2)cc1NC(=O)[C@@H]1CCCN1C(=O)c1cccs1 | 0.681% (inactive) | – |
| COc1cccc(OCCOc2cccc(/C=N/n3cnnc3)c2)c1 | – | 3.98 µM (active) |
| COC(=O)c1cccc(NC(=O)c2cccc(N3C(=O)CCC3=O)c2)c1 | -0.0039% (inactive) | – |
| CC(=O)c1ccc(N2Cc3ccccc3C2)cc1 | – | 2.51 µM (active) |
| N#Cc1ccc(C(=O)OCC(=O)NC(=O)NC2CCCCC2)cc1 | -1.04% (inactive) | – |
| O=C(Nc1ccc2c(c1)OCCO2)c1cnccn1 | – | 2.82 µM (active) |
| O=C(NCCCN1CCOCC1)c1cc(-c2cccc(O)c2)on1 | 0.0458% (inactive) | – |
| CC(NC(=O)c1cccc(S(=O)(=O)N2CCc3ccccc3C2)c1)c1ccco1 (stereo not given) | -1.49% (inactive) | – |
| CC(=O)Nc1ccc(SC[C@H](Cc2ccccc2)N2CC[C@@H](C)CCC2=O)cc1 | -0.0057% (inactive) | – |
| COc1ccc2nc(NC(=O)[C@@H]3CCCN3C(=O)c3cccs3)sc2c1 | 8.01% (inactive) | – |
| O=S(=O)(NCc1ccccc1Br)c1ccccc1Br | 0.992% (inactive) | – |
| COc1ccc([C@H]2CC(=O)C=C(c3ccc(OC(F)(F)F)cc3)C2)cc1OC | -9.62% (inactive) | – |
| COc1ccc(C)cc1NC(=O)c1cc(-c2ccccc2)nc2c1cnn2C(C)C | -0.793% (inactive) | – |
| CN(C(=O)CSc1nnc(C2CC2)n1C)C1CCCc2ccccc21 (stereo not given) | -0.553% (inactive) | – |
| c1ccc(-c2noc(-c3cccs3)n2)nc1 | – | 0.398 µM (active) |
| COc1ccc(S(=O)(=O)N2CCN(CC(=O)NCC3(N4CCOCC4)CCCCC3)CC2)cc1 | -1.5% (inactive) | – |
